Results reported in PubChem BioAssay (NCI).
Compounds without any hit were thinned out: in the full panel of roughly 83,000, 20% have a hit.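 Each cell line was grown in a 96-well plate and treated with one concentration of compound for 48 hours. Values below 10 were considered active.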 Unmarked numbers belong to inactive results. Activity calls are given as the source filed them.

Key:
Assay in all cases: NCI-60 one-dose screen, 48 h (100 = growth as untreated, 0 = no growth, -100 = all killed)
Settings in all cases: 10 µM unless noted
[1] = test system: NCI-H23 lung
[2] = test system: NCI-H226 lung
[3] = test system: NCI-H322M lung
[4] = test system: HOP-62 NSCLC
[5] = test system: NCI-H460 lung
[6] = test system: HOP-92 NSCLC
[7] = test system: NCI-H522 lung
[8] = test system: A549/ATCC NSCLC
[9] = test system: 786-0 renal
[10] = test system: DU-145 prostate
[11] = test system: K-562 leukemia
[12] = test system: MALME-3M melanoma
[13] = test system: MDA-MB-231 breast
[14] = test system: RXF 393 renal
[15] = test system: SF-268 CNS
[16] = test system: SF-295 CNS
[17] = test system: SF-539 CNS
[18] = test system: UACC-257 melanoma
[19] = test system: M14 melanoma
[20] = test system: COLO 205 colon

| SMILES | growth [1] | growth [2] | growth [3] [%] | growth [4] | growth [5] | growth [6] | growth [7] | growth [8] [%] | growth [9] | growth [10] | growth [11] | growth [12] | growth [13] | growth [14] | growth [15] [%] | growth [16] | growth [17] | growth [18] | growth [19] | growth [20] [%] |
| --- | --- | --- | --- | --- | --- | --- | --- | --- | --- | --- | --- | --- | --- | --- | --- | --- | --- | --- | --- | --- |
| Cc1cc(Cc2cc(C)cc(C(C)(C)C)c2O)c(O)c(C(C)(C)C)c1 | 23.3% | 58.3% | 75.7 | 68.3% | 8.85% (active) | 18.5% | 29.9% | 27.3 | 57% | 43.5% | 13% | 67.1% | 57.2% | 40.9% | 49.2 | 6.54% (active) | 62.4% | 59.8% |  |  |
| Cc1ccc(/C=C(\C#N)n2nnc3cc(Cl)c(Cl)cc32)cc1 | 24.8% | -9.44% (active) | 49.5 | 33.8% | 12.8% | -7.83% (active) | 17.3% | 38.8 | 5.73% (active) | 3.78% (active) | 6.41% (active) | 44% | -14.9% (active) | -33.5% (active) | 12 | -0.103% (active) | -13.1% (active) | 50.3% | -23% (active) |  |
| Cc1ccc(S(=O)(=O)Nc2sccc2-c2nc(-c3ccccc3)no2)cc1 | 87.5% | 87.9% | 82.1 | 77.8% | 92.3% | 88.8% | 81.2% | 90.3 | 94.5% | 105% | 103% | 94.4% | 101% | 96.1% | 92.4 | 99.3% | 95% | 89.3% | 87.1% |  |
| COc1ccc(-c2cn(-c3cccc(C(=O)/C=C/c4cc(OC)c(OC)c(OC)c4)c3)c(=O)[nH]2)cc1 | -2.28% (active) | 32.9% | 106 | 229% | -44.1% (active) | -3.4% (active) | -38.7% (active) | 46.4 | -89.4% (active) | 1.51% (active) | 0.142% (active) | 66.2% | 19.4% | -52.8% (active) | 20.1 | 26.4% | -89.1% (active) | 22.8% |  |  |
| CCOC(=O)c1c2c(c(C)n1C)-c1nn(Cc3ccc(OC)cc3)cc1CC2 | 83.2% | 94.5% | 190 | 132% | 111% | -0.787% (active) | 90.7% | 91.9 | 74.7% | 106% | 69.1% | 161% | 98.2% | 113% | 103 | 100% | 111% | 113% |  |  |
| C[C@@H](C[C@H](CCOCc1cccnc1)c1ccccc1)c1cc2ccccc2o1 | 90.7% | 80.2% | 90.5 | 81.8% | 98.4% | 84.9% | 78.2% | 90.2 | 93.8% | 98.7% | 81.5% | 95.5% | 98.1% | 92.8% | 89.3 | 97.6% | 98.8% | 94% | 92.8% |  |
| CCOc1cc(C2C(Cl)C(=O)N2n2cnnc2)ccc1O (centres undefined) | 97.2% | 106% | 97 | 74% | 104% | 91.9% | 86.2% | 90.5 | 92.7% | 110% | 104% | 99.5% | 106% | 93.4% | 92.4 | 105% | 101% | 88.9% | 95.4% |  |
| O=C(/C=C/C12c3ccccc3C(c3ccccc31)C1C(=O)N(c3ccccc3)C(=O)C12)c1ccccc1 (centres undefined) | 5.23% (active) | -27.4% (active) | 12.9 | 28.7% | -41.3% (active) | -6.42% (active) | 16.7% | 20.5 | 3.15% (active) | 5.98% (active) | 14.5% | -38.1% (active) | -3.22% (active) | -72.8% (active) | 35.9 | -3.2% (active) | -3.29% (active) | 33.6% | 14.7% |  |
| CCCCNCC(=O)Nc1ccc(C(=O)OCC)cc1 | 105% | 89.8% | 105 | 98.7% | 106% | 79.6% | 69.1% | 95.3 | 99.6% | 114% | 92.4% | 106% | 103% | 110% | 104 | 99.4% | 105% | 103% | 97.3% |  |
| CCc1cc(Cc2cc(CC)cc(C(C)(C)C)c2O)c(O)c(C(C)(C)C)c1 | 17.5% | 48.6% | 50 | 34.7% | 4.34% (active) | -22.6% (active) | 22.2% | 23.8 | 23.6% | 43.1% | 8.51% (active) | 19.5% | 13.8% | 5.58% (active) | 37.6 | -2.11% (active) | 39.6% | 46.7% |  |  |
| COc1cc(/C=C/C(=O)c2cccc(-n3cc(-c4ccc(Cl)cc4)[nH]c3=O)c2)cc(OC)c1OC | 52.3% | 81.4% | 92 | 86.4% | 54.7% | 51.5% | 16.5% | 88.6 | 82.2% | 37.1% | 20.9% | 94.2% | 76.7% | 53.6% | 48.8 | 80.8% | 33.7% | 67.2% |  |  |
| O=C(/C=C/C12c3ccccc3C(c3ccccc31)C1C(=O)N(c3ccccc3)C(=O)C12)c1ccc(Cl)cc1 (centres undefined) | 17.2% | -10% (active) | 35.3 | 23.5% | -17.5% (active) | 39.1% | 10.1% | 25.1 | 8.93% (active) | 21.8% | 18.2% | -32.7% (active) | -11.8% (active) | -71.2% (active) | 43 | 6.27% (active) | 0.701% (active) | 20.2% | 30% |  |
| Cc1ccc(Nc2ccc(Nc3ccc(C)cc3S(=O)(=O)O)c3c2C(=O)c2ccccc2C3=O)c(S(=O)(=O)O)c1 | 97.2% | 96.9% | 90 | 107% | 102% | 99% | 93.3% | 112 | 111% | 102% | 100% | 101% | 95.6% | 107% | 103 | 101% | 102% | 112% | 88% |  |
| C=C(C=O)C1CCC2(C(=O)O)CCC3(C)C(CCC4C5(C)CCC(O)C(C)(C)C5CCC43C)C12 (centres undefined) | -52.1% (active) | 5.95% (active) | 31.3 | 14.8% | -12.8% (active) | 67.1% | 24.2% | 34.1 | -37.3% (active) | -38.4% (active) | 13.6% | 1.55% (active) | 32.6% | -63.7% (active) | 24.3 | -6.97% (active) | -43.4% (active) | -46.4% (active) |  |  |
| CC1(C)N=C(N)N=C(N)N1c1ccc(Cl)c(Cl)c1 | 19.2% | 52.1% | 52.7 | 16.4% | 17% | 72.3% | 45.3% | 30.1 | 9.73% (active) | 46.5% | 23.6% | 67.8% | 68.4% | 61.4% | 42.9 | 17.2% | 13.4% | 55.6% |  |  |
| COc1ccc(-c2cncnc2N)cc1OC | 108% | 107% | 114 | -100% (active) | 98.6% | 85.2% | 105% | 97.5 | 107% | 114% | 103% | 111% | 112% | 112% | 103 | 97.5% | 107% | 111% | 103% |  |
| Cc1cc(C)on1 | 109% | 103% | 111 | 111% | 116% | 89.3% | 107% | 97.9 | 101% |  | 102% | 112% | 104% | 101% |  | 115% | 103% | 91.6% |  | 112 |
